Test results as given in ChEMBL document CHEMBL3988442, “University of Dundee, Small-Polar-MMV Screening Library” (2021).
Out of some 38,000 compounds screened, about 1,200 (3.2%) showed an effect of 50% or more. The median lay at about -58%. Only a selection was taken, and strong results are over-represented in it overall.

Tested on: Plasmodium falciparum
Assay: Calibr Malaria Delayed Death Assay SOP
Type: functional, organism-based
Set-up: scale not given: in the data most compounds retested in dose-response had high values
Details: concentration 4.99e-06 (unit not given; other assays of the set use mol/L)

Structure (SMILES)	Percent Effect
CCN1CCCC(O)(CN(C)Cc2ccccc2F)C1 (stereo unspecified)	56.49%
CC(C)(C)OC(=O)N1CCN(C(=O)c2cnn3c2OCCC3)CC1	-73.8%
Cn1cc(CC(=O)N2CCC(Nc3cccnn3)CC2)c2ccccc21	-27.56%
O=C(O)C(F)(F)F.c1ccc(C[C@H]2CN(Cc3nccs3)CC[C@@H]2OCC2CC2)cc1	38.1%
CN1CCO[C@@H]2CN(S(=O)(=O)c3ccc(F)cc3)CC[C@@H]2C1.O=C(O)C(F)(F)F	61.54%
Cc1nc2c(c(NCc3ccc(-c4ccccn4)s3)n1)CCNCC2	73.48%
O=c1[nH]nc2c(S(=O)(=O)N3CCOCC3)cccn12	-183.8%
Cc1cc(NC(=O)CN2CCCC2c2noc(C(C)C)n2)no1 (stereo unspecified)	-88.6%
Cn1ccc2c(ccn2CC(=O)Nc2ccc(Br)cc2)c1=O	-82.23%
CNS(=O)(=O)c1cccc(C(C)NCc2cccc(OC)c2)c1 (stereo unspecified)	-0.2291%
Cc1nc(CN2CCC3(C2)CN(Cc2ccco2)C3)cs1	1.617%
CCn1nc(C)c2nc(C)nc(NC3CCCC3)c21	-48.65%
O=C(c1ccnnc1)N1CCc2onc(Cn3cccn3)c2C1	-67.89%
CO[C@@H]1CCN(Cc2ccoc2)C[C@@H]1Cc1ccccc1.O=C(O)C(F)(F)F	88.6%
CN(Cc1nccn1CC(F)(F)F)C(=O)c1ccc(F)cc1F	-38.32%
COc1ccc(C(C(=O)O)N(C)CCN2CCCC2)cc1F (stereo unspecified)	-71.16%
O=C(CN1CCCC1c1nc2cc(F)ccc2[nH]1)NCc1ccccn1 (stereo unspecified)	-65.25%
COc1ccc(CNCC2CCN(c3ccccc3OC)C2)cc1O (stereo unspecified)	21.41%
CN(Cc1ccccc1C(F)(F)F)C(C(N)=O)c1ccccc1 (stereo unspecified)	-32.88%
CCS(=O)(=O)N1CCc2c(CN3CCOCC3)cncc2C1.Cl.Cl	-14.39%
COc1ccccc1CN(C)C(=O)CN1CC(n2nc(C)cc2C)C1	77.58%
CSCc1noc(CN2CCCCC2CCc2ccc(O)cc2)n1 (stereo unspecified)	-58.4%
O=C(COCC(=O)N(c1ccccc1)c1ccccc1)N1CCOCC1	-115.4%
Cn1c(N)c2c(=O)n(C)c(-c3ccc(Cl)cc3Cl)cc2c(C#N)c1=O	5.212%
CCc1cc(NCCc2cc(F)cc(F)c2)n2nccc2n1	-125.8%
Cc1nc(C)c2c(n1)CCN(Cc1nccn1C)CC2.O=C(O)C(F)(F)F	-117.5%

Structure (SMILES)	Percent Effect
CN(CC1(CO)CCCC1)C(=O)c1cc(COc2ccccc2F)[nH]n1	-12.3%
Cc1cccc(C)c1OC1CN(C(=O)C2CC(=O)N(C(C)(C)C)C2)C1 (stereo unspecified)	-9.651%
c1csc(CN2CCCN(c3ccc(Cn4ccnc4)cn3)CC2)c1	-41.75%
Cc1ccc(NCc2cccc3cn[nH]c23)cc1OC1CCOC1 (stereo unspecified)	18.44%
CCn1c(=O)nc(N)c2c(-c3ccc(OC)cc3)csc21	-67.94%
CC(NC(=O)Cn1ccc2sccc2c1=O)c1ccccc1 (stereo unspecified)	-76.67%
Cn1cnnc1CC1CCN(Cc2nn(C)c3cccc(Cl)c23)CC1	-15.19%
COc1ccc(Nc2c[nH]c(=O)[nH]c2=O)cc1	-70.96%
COc1ccc(C(CC(=O)O)NC(=O)CCc2cccs2)cc1OC (stereo unspecified)	-100.1%
CCOCCCNCc1cc2c(C)cc(C)cc2n2c(=O)n(C)nc12	-70.5%
O=C(NCCc1c[nH]c2ccccc12)C1(n2cnnn2)CCCCC1	-28.02%
CN(Cc1cccc(C#N)c1)c1ncc(C(N)=O)cc1Cl	-70.4%
CCCNC(=O)c1cc2c(s1)CCN2C(=O)c1ccccc1	-140.9%
COc1cc(CN2CCCC2)ccc1Oc1ccc2c(c1)CC(CN)O2 (stereo unspecified)	58.6%
O=C(CN1CCCC(c2ccn[nH]2)C1)Nc1nc2c(s1)CCCC2 (stereo unspecified)	85.91%
COCCC1(CNC(=O)Nc2ccc(-n3nccn3)cc2)CCC1	-17.2%
COc1cncc(-n2nc(C)c(CC(C)=O)c2C)c1	-95.89%
CN1CCN(Cc2c(-c3ccco3)[nH]c3ncccc23)CC1	-17.66%
O=C(CCc1cccs1)Nc1ccnn1C1CCS(=O)(=O)C1 (stereo unspecified)	-51.38%
Cc1cc(C)cc(C2(C(=O)NCC3CCN(CC(F)(F)F)C3)CC2)c1 (stereo unspecified)	-75.87%
Cn1nc(CN2CCC(c3ccncc3)CC2)c2c(Cl)cccc21	-16.19%
Cn1cc(CN2CCCC23CCN(C(=O)c2ccsc2)CC3)cn1.O=C(O)C(F)(F)F	-0.2713%
CN(CCn1cnc(-c2ccccc2)c1-c1ncc[nH]1)S(C)(=O)=O	-10.43%
CSc1nccn1-c1cccc(C(=O)NCCN2CCS(=O)(=O)CC2)c1	-149.1%
COC(=O)CNC(=O)CCCn1cnc2ccccc2c1=O	-30.86%
